# Data taken from PubChem BioAssay (NCI).
# Where “and” joins values, the source holds several entries; their conditions need not be identical. Equal values may be shown once. Compounds without any hit were thinned out: in the full panel of roughly 83,000, 20% have a hit.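 Single-concentration screen, 48 h exposure, 96-well plates. Endpoint: percent growth. Below 10 = active.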 A number with no mark means an inactive call. Calls of active or inactive are those of the source.
# Test system: MOLT-4 leukemia
# Experiment: NCI-60 one-dose screen, 48 h (100 = growth as untreated, 0 = no growth, -100 = all killed)
# Details: 10 µM unless noted
row,SMILES,growth
1,N#CC(C#N)=Cc1cccc(F)c1,97.9%
2,CN(C)c1ccc(C=C2C(=O)NC(=O)NC2=O)cc1,98.7%
3,[N-]=[N+]=CC(=O)CCC(=O)C=[N+]=[N-],87%
4,CC1=C2[C@H]3OC(=O)[C@@H](C)[C@@H]3CC[C@@]2(C)C=CC1=O,104%
5,Nc1c(Cl)c(Cl)nc(C(=O)O)c1Cl,70.2%
6,Cn1cc(C(=O)C[n+]2ccccc2)c2ccccc21,103%
7,Nc1nc(=S)nc(N)[nH]1,90.4%
8,C[C@]12CCC(=O)C[C@@H]1CC[C@@H]1[C@@H]2CC[C@]2(C)[C@@H](OC(=O)N(CCCl)N=O)CC[C@@H]12,13.3%
9,NC1CN2CCC1CC2 (configuration not stated),97.8%
10,O=C(O)C1C(C(=O)O)C2(Cl)C(Cl)=C(Cl)C1(Cl)C2(Cl)Cl (configuration not stated),115% and 106%
11,O=C1NC(=O)C(=C/C=C/c2ccccc2)C(=O)N1,4.09% (active)
12,c1ccc(CCN2CCCCC2)nc1,92.9%
13,O=[N+]([O-])c1cc(Br)c(O)c(Br)c1,107%
14,C[C@]12CC[C@@H](OC(=O)N(CCCl)N=O)C[C@@H]1CC[C@@H]1[C@@H]2CC[C@]2(C)C(=O)CC[C@@H]12,29.1%
15,N[C@@H](CCC(=O)CCl)C(=O)O,99.9% [20 µM]
16,Oc1ccc(O)c(Cl)c1,65.6% and 105%
17,CC(C)c1cccc(C(C)C)c1O,84% and 115%
